Laboratory results published in PubChem BioAssay AID1159580 (chemical genetic matrix, 2015).
Out of some 5,500 compounds screened, about 2,000 (36%) were called active. Another 18% or so got no clear call; they are omitted. Rule as the data show it: active = normalized growth mostly below about 0.91 (no sharp cut-off); inconclusive = no clear call, values can overlap the other calls; inactive = mostly above about 0.92. This is one part of the list.

Assay: chemical genetic growth profiling, strain panel (AID 1159580);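 also: tested at 20 µM; growth read once vehicle control cultures reached saturation at 30 °C; 1 = growth at the plate median or of vehicle wells; lower values mean less growth of the strain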
Conditions: S. cerevisiae deletion strains, growth OD

Measured: normalized growth

CCN[C@@H]1C[C@H](N)[C@@H](O[C@H]2OC(CN)=CC[C@H]2N)[C@H](O)[C@H]1OC1OC[C@](C)(O)[C@H](NC)[C@H]1O (stereo not given in full)
inactive: locus YAL021C, strain ccr4, hits give low values 0.983 | locus YAL026C, strain drs2, hits give low values 0.995 | locus YAL030W, strain snc1, hits give low values 1.01 | locus YBL061C, strain skt5, hits give low values 1 | locus YBR009C, strain hhf1, hits give low values 1.02 | locus YBR023C, strain chs3, hits give low values 1 | locus YBR171W, strain sec66, hits give low values 0.996 | locus YBR231C, strain swc5, hits give low values 1.01 | locus YBR279W, strain paf1, hits give low values 1.01 | locus YCL011C, strain gbp2, hits give low values 0.977 | locus YCL016C, strain dcc1, hits give low values 1 | locus YCL061C, strain MRC1, hits give low values 0.989 | locus YCL069W, strain vba3, hits give low values 0.994 | locus YCR088W, strain abp1, hits give low values 0.983 | locus YDL005C, strain med2, hits give low values 1 | locus YDL040C, strain nat1, hits give low values 1.01 | locus YDR001C, strain nth1, hits give low values 0.985 | locus YDR069C, strain doa4, hits give low values 1.01 | locus YDR137W, strain rgp1, hits give low values 0.96 | locus YDR159W, strain sac3, hits give low values 1.01 | locus YDR195W, strain ref2 0.993 | locus YDR297W, strain sur2, hits give low values 0.998 | locus YDR334W, strain swr1, hits give low values 0.979 | locus YDR335W, strain msn5, hits give low values 0.986 | locus YDR392W, strain spt3, hits give low values 0.998 | locus YEL003W, strain gim4, hits give low values 0.989 | locus YEL037C, strain rad23, hits give low values 0.948 | locus YEL061C, strain CIN8 (second series), hits give low values 0.981 | locus YER015W, strain faa2, hits give low values 1.02 | locus YER016W, strain bim1, hits give low values 0.997 | locus YER111C, strain swi4, hits give low values 0.994 | locus YER155C, strain BEM2 (second series), hits give low values 1.01 | locus YFR010W, strain ubp6, hits give low values 0.975 | locus YGL167C, strain pmr1, hits give low values 0.998 | locus YGL173C, strain kem1, hits give low values 1 | locus YGL227W, strain vid30, hits give low values 0.995 | locus YGL240W, strain doc1, hits give low values 1.01 | locus YGL253W, strain hxk2, hits give low values 0.995 | locus YHR013C, strain ard1, hits give low values 1.02 | locus YHR027C, strain rpn1, hits give low values 0.999 | locus YHR030C, strain SLT2, hits give low values 0.97 | locus YHR079C, strain IRE1, hits give low values 1.02 | locus YHR142W, strain chs7, hits give low values 0.946 | locus YJL092W, strain hpr5, hits give low values 0.984 | locus YJL095W, strain BCK1 (second series), hits give low values 1.01 | locus YJL095W, strain BCK1, hits give low values 0.972 | locus YJL115W, strain asf1, hits give low values 0.998 | locus YJL129C, strain trk1, hits give low values 0.989 | locus YJL154C, strain vps35, hits give low values 0.996 | locus YJL164C, strain tpk1, hits give low values 0.996 | locus YJL166W, strain qcr8, hits give low values 1.01 | locus YJL187C, strain SWE1, hits give low values 1 | locus YJR066W, strain TOR1, hits give low values 0.947 | locus YKL160W, strain elf1, hits give low values 0.986 | locus YKR026C, strain gcn3, hits give low values 0.978 | locus YKR091W, strain srl3, hits give low values 0.995 | locus YLL001W, strain dnm1, hits give low values 0.981 | locus YLL026W, hits give low values 1.01 | locus YLL041C, strain sdh2, hits give low values 0.988 | locus YLR027C, strain aat2, hits give low values 1.01 | locus YLR113W, strain HOG1, hits give low values 0.953 | locus YLR221C, strain rsa3, hits give low values 0.987 | locus YLR258W, strain gsy2, hits give low values 1 | locus YLR262C, strain YPT6 (second series), hits give low values 1 | locus YLR320W, strain mms22, hits give low values 1.01 | locus YLR342W, strain FKS1, hits give low values 0.997 | locus YLR357W, strain rsc2, hits give low values 0.986 | locus YLR370C, strain arc18, hits give low values 0.994 | locus YLR384C, strain iki3, hits give low values 1 | locus YML120C, strain ndi1, hits give low values 0.983 | locus YMR058W, strain fet3, hits give low values 0.986 | locus YMR125W, strain sto1, hits give low values 1 | locus YMR129W, hits give low values 0.994 | locus YMR205C, strain PFK2, hits give low values 1.03 | locus YMR231W, strain pep5, hits give low values 1 | locus YNL071W, strain lat1, hits give low values 1 | locus YNL183C, strain NPR1, hits give low values 0.935 | locus YNL209W, strain ssb2, hits give low values 1 | locus YNL248C, strain rpa49, hits give low values 0.949 | locus YNL322C, strain KRE1 (second series), hits give low values 0.995 | locus YNR049C, strain mso1, hits give low values 0.995 | locus YOR001W, strain rrp6, hits give low values 0.982 | locus YOR070C, strain gyp1, hits give low values 0.996 | locus YOR080W, strain dia2, hits give low values 0.998 | locus YOR083W, strain WHI5, hits give low values 0.995 | locus YOR106W, strain vam3, hits give low values 0.985 | locus YOR231W, strain MKK1, hits give low values 0.986 | locus YOR265W, strain rbl2, hits give low values 1 | locus YOR270C, strain vph1, hits give low values 0.939 | locus YOR290C, strain snf2, hits give low values 0.987 | locus YPL051W, strain arl3, hits give low values 1 | locus YPL078C, strain atp4, hits give low values 0.972 | locus YPL106C, strain sse1, hits give low values 1 | locus YPL240C, strain hsp82, hits give low values 0.986 | locus YPL256C, strain CLN2, hits give low values 0.963
